# TEAD-YAP inh: TEAD-YAP interaction inhibition; HEK-TIYL cells, TEAD-Gal4/YAP UAS-luciferase luminescence; inhibition, % at 9.12 µM; actives 1.4% (n = 640,000); in the data active means inhibition above about 32%;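 further: 0% = median of test compound wells and 100% = reference inhibitor wells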
# GPR151 activ: activators of human GPR151; Q8TDV0; PathHunter beta-arrestin GPR151 cells, luminescence; activation, % at 11.2 µM; actives 1% (n = 650,000); in the data active means activation above about 4.9%;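 further: 0% = median of compound wells and 100% = cells with positive control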
# MITF inh: human MITF inhibition, primary screen | O75030 | AlphaScreen MITF homodimerization, bead proximity signal | inhibition, % at 2.6 µM | actives 0.91% (n = 650,000); in the data active means inhibition above about 50%;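 further: 0% = vehicle wells with protein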
# FBW7 act: activators of human E3 ligase FBW7; actives 0.13% (n = 650,000); AlphaScreen FBW7–phospho-cyclin E peptide binding, activator screen; AID 1259310; normalized activity (activation), % at 26.1 µM; Q969H0; in the data active means normalized activity above about 1.9%;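 further: purified mutant Fbw7 with reduced substrate affinity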
# Target sequence (Q969H0 whole entry, looked up): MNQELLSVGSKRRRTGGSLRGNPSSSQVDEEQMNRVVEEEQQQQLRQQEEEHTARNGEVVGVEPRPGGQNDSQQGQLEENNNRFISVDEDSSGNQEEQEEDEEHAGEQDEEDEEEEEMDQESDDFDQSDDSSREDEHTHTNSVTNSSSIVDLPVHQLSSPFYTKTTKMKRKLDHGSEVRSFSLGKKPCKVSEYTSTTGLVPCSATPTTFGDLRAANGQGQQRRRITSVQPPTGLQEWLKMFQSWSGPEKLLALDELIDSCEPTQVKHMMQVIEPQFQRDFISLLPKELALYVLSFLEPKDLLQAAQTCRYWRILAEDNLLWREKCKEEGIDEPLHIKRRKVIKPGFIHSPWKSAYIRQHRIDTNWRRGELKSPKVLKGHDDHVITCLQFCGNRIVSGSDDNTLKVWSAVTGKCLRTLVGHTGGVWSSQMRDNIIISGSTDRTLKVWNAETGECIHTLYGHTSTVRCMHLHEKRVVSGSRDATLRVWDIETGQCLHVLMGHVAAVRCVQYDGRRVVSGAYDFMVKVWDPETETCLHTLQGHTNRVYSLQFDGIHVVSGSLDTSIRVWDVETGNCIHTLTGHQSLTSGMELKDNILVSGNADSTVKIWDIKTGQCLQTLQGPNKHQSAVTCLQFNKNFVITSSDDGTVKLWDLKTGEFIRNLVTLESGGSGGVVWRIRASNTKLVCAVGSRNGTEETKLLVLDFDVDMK
# MITF confirm: human MITF inhibition, confirmation; AID 1259372; inhibition, % at 2.6 µM; actives 16% (n = 4,700); AlphaScreen MITF homodimerization, biotin/His-MITF beads; shares compounds with MITF inh;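 active means inhibition above a cutoff derived from the DMSO control wells, cut at about 28% in these data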;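 further: 0% = MITF dimer wells with DMSO only; inhibitors lower the bead chemiluminescence by keeping MITF from dimerizing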
# AlphaScreen DR: counter-screen: compounds optically interfering with AlphaScreen | AlphaScreen optical interference counterscreen, cell-free | actives 6% (n = 480) | IC50, µM | shares compounds with MITF inh | AID 1259373; call rule not given here
# AS interf ctr: optically interferes with AlphaScreen signal | shares compounds with MITF inh | LysRS AlphaScreen counterscreen, signal interference, triplicate | inhibition, % at 2.6 µM | actives 7.6% (n = 4,700) | AID 1259376;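 active means inhibition above a cutoff derived from the DMSO control wells, cut at about 30% in these data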
# * = called active by the depositor; · = no result given. A selection: hits, their analogues and other compounds. The true share with any hit is near 3.5%.
SMILES,TEAD-YAP inh,GPR151 activ,MITF inh,FBW7 act,MITF confirm,AS interf ctr,others
Cc1nn(C(=O)c2nn(C)cc2I)c(C)c1Cl,0,2,54*,2,2,-1,
NS(=O)(=O)c1ccc(NC(=S)Nc2ccc(F)cc2)cc1,1,-1,9,0,·,·,
Oc1ccc(Cl)cc1/C=N/Nc1nnc2c(n1)[nH]c1ccccc12,-9,1,3,0,·,·,
Cc1nc(N)sc1N=Nc1cccc2ccccc12,-19,2,20,0,·,·,
CCOC(=O)C1=C(C)Nc2nc(SC)nn2C1c1ccc(OC)cc1 (stereo not given),3,2,8,0,·,·,
COc1ccc(C(=O)Nc2nc3c(s2)C(=O)CC(C)(C)C3)cc1,-24,2,-5,0,·,·,
COc1ccc(CN2CCN(Cc3ccccc3Cl)CC2)c(OC)c1OC,4,0,54*,0,14,18,
CC(C)n1cnc2c(NCCO)nc(N3CCN(c4ccccn4)CC3)nc21,1,0,-5,0,·,·,
c1ccc(Oc2cccc(OCCCCN3CCOCC3)c2)cc1,-4,-1,29,0,·,·,
CC(C)C12CCC(C)(O1)C(Oc1cccc(Cl)c1CNC(=O)C1CC1C(=O)O)C2 (stereo not given),5,-2,4,0,·,·,
CCOC(=O)Nc1cc(C)nn1-c1nc(-c2ccc(C)cc2)cs1,-6,3,-6,0,·,·,
c1cc2c(cc1CN1CCN(Cc3ccc4c(c3)OCO4)CC1)OCO2,2,2,70*,0,-1,3,
Cc1ccc(C2CC(c3cccs3)=NN2C(=O)CSc2nnc(CNC(=O)COc3ccccc3)n2-c2cccc(C)c2C)cc1 (stereo not given),-1,-1,-10,0,·,·,
CCN1c2ncccc2C(=O)NC12CCN(C(=O)OC(C)(C)C)CC2,8,0,-5,0,·,·,
COc1ccc2[nH]cc(/C=C3\C(=O)Nc4ccccc43)c2c1,-31,3,4,0,·,·,
O=C(O)C1CCN(Cc2ccccn2)CC1,0,1,-5,0,·,·,
CCc1ccc(NC(=O)Cn2nnc(C(=O)OC)c2C(=O)OC)cc1,-1,3,52*,0,-6,-3,
FC(F)(F)c1ccccc1CN1CCN(Cc2ccc(Br)cc2)CC1,-2,-1,82*,0,9,23,
Cc1cccc(NC(=O)COc2ccc(Cl)cc2Cl)c1,-24,-1,-4,0,·,·,
CC1(CCC(=O)N2CCC(n3nccc3NC(=O)CCOc3ccccc3)CC2)CC1,1,2,7,0,·,·,
COc1ccc(/C=N/Nc2ccc([N+](=O)[O-])cc2[N+](=O)[O-])c(O)c1,13,-1,1,1,·,·,
OC(CNC1CCN(Cc2ccccc2)C1)COCc1ccccc1Cl (stereo not given),6,-1,55*,0,-9,0,
COC(=O)c1ccc(CN2CCN(Cc3ccc4c(c3)OCO4)CC2)cc1,2,0,56*,0,5,1,
CC(=O)Nc1ccccc1NC(=O)COc1ccccc1,2,-2,-1,0,·,·,
CC1CCCCN1CCCNC(=O)C1CCN(c2nnc(N3CCCC3=O)s2)CC1 (stereo not given),-5,-1,14,0,·,·,
SMILES,TEAD-YAP inh,GPR151 activ,MITF inh,FBW7 act,MITF confirm,AS interf ctr,others
O=C(C1CCCN(Cc2ccccc2F)C1)N1CCCCC1 (stereo not given),9,-1,69*,0,11,17,
Cc1cc(C(=O)N2CCC(c3nc4ccccc4s3)CC2)nn1C,-4,1,2,0,·,·,
N#C/C(=C/c1cn(CC(=O)Nc2ccc(F)cc2)c2ccccc12)C(N)=S,15,1,6,0,·,·,
O=C(Nc1ccc(N2CCOCC2)cc1)NC1CCCCC1,-30,-2,72*,0,-8,-5,
CN1CCN(CCCCOc2cccc(C=O)c2)CC1,-2,1,61*,0,6,17,
Cc1ccccc1-c1nnc(SCC(=O)N2CCOCC2)o1,-53,0,13,0,·,·,
COc1cccc(CN2CCN(Cc3cccc4ccccc34)CC2)c1OC,-2,-1,82*,0,18,22,
COc1cccc(CN2CCN(Cc3ccccc3C)CC2)c1OC,-3,-1,77*,0,5,12,
CCOC(=O)CNC(=O)c1sc2cc(C)ccc2c1Cl,12,-1,15,1,·,·,
COc1ccccc1CN1CCN(C(=O)c2ccc(F)cc2)CC1,-8,0,38,0,·,·,
CC1(C)OC(=O)C(=Cc2ccc([N+](=O)[O-])cc2)C(=O)O1,3,-1,-3,0,·,·,
Cc1ccn2c(NCC3CCCO3)c(-c3ccc(O)cc3O)nc2c1 (stereo not given),-3,-1,89*,0,84*,6,AlphaScreen DR=>6.5
COc1ccc(O)c(C=Nc2ccc(Cl)cc2)c1,-6,4,51*,0,-4,-3,
Cc1ccc(N2C(=O)SC(Nc3ccc(I)cc3)C2=O)cc1 (stereo not given),-2,-1,-1,0,·,·,
CCOC(=O)c1c(C)n(-c2ccc(N(C)C)cc2)c2c1cc(O)c1ccccc12,5,-2,19,0,·,·,
Cc1nn2c(nc(N3CCCCCC3)c3ccccc32)c1C=O,-10,2,62*,0,6,6,
Cc1ccc(OCCCN(C)C)c([N+](=O)[O-])c1,-3,0,68*,0,-1,10,
CCCCNC(=O)c1cc(-c2ccc(Br)cc2)on1,-8,-1,52*,0,1,3,
O=C(Cc1cccs1)N1CCN(c2ccc(-c3ccccn3)nn2)CC1,-11,-1,68*,-1,51*,100*,
CC1=NN(c2ccc(C)cc2)C(=O)C1,3,-1,13,-1,·,·,
CCOC(=O)N1CCN(c2c(N3CCN(c4ccc(F)cc4)CC3)c(=O)c2=O)CC1,-5,-2,-4,0,·,·,
Brc1csc(CN2CCN(Cc3ccc4c(c3)OCO4)CC2)c1,0,0,62*,1,10,13,
COc1ccc(OC)c(CN2CCN(C(=O)c3ccccc3)CC2)c1,-11,-1,40,0,·,·,
CSc1cccc(C(=O)N(CCn2cccn2)c2nc3c(C)cc(C)cc3s2)c1,-7,0,95*,0,-14,-5,
Cc1ccccc1CN1CCN(C2CCCC(C)C2)CC1 (stereo not given),-6,-1,76*,0,-15,4,
CC1CN(Cc2cccc(Cl)c2)CC(C)O1 (stereo not given),1,-1,64*,0,0,4,

# Screening data: PubChem BioAssay, The Scripps Research Institute Molecular Screening Center
